In PubChem BioAssay AID2177 (The Scripps Research Institute Molecular Screening Center, 2009):
In all, about 320,000 compounds went through this assay and about 1,200 (0.38%) were called active. Many of the other results were omitted from the sample, so actives are more common in it than they were. Values without a mark were called inactive.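 Rule for the calls: active = inhibition above the screen-wide mean plus 3 SD, limit set per campaign (cut at about 26% in these data); inactive = the rest.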

target: Acyl-protein thioesterase 2 (Homo sapiens) (UniProt O95372); assay: inhibition of human lysophospholipase 2 – biochemical, fluorescence polarization, FP-Rh probe ABPP, counter-screen for PME1 inhibitor project, primary screen (AID 2177); settings: recombinant LYPLA2, FP-Rh probe fluorescence polarization; at 5.9 µM; stronger effect = higher value;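 note: 0% = LYPLA2 with DMSO and 100% = wells lacking LYPLA2 enzyme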
Sequence (O95372 whole entry, looked up): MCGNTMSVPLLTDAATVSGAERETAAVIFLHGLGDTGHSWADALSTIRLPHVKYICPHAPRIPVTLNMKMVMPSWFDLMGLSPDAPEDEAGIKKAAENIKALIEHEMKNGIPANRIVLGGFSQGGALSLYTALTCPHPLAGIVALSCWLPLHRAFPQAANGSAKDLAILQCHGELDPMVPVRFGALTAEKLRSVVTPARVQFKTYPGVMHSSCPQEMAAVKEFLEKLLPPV

Row | SMILES | inhibition
1 | Cc1nn(-c2ccccc2)c2c1c(C)c(CCC(=O)NCC1CCCO1)c(=O)n2C (centres undefined) | 0.8%
2 | O=C1Cc2ccccc2Sc2ccc(Cl)cc21 | -9.53%
3 | COc1ccc(CC(=O)Nc2nc(-c3ccc(F)c(F)c3)cs2)cc1OC | -13.7%
4 | COc1ccccc1NC(=O)CSc1nnc(CNC(=O)c2ccccc2F)o1 | -2.81%
5 | O=C(CN1C(=O)CSc2ncccc21)N1CCOCC1 | -0.09%
6 | CCCc1c(C(=O)Nc2ccc(F)cc2)cnn1-c1ccccc1 | -3.93%
7 | COc1ccc(N2CCN(C(=O)c3cccs3)CC2)cc1 | 8.83%
8 | CCOC(=O)N1CCN(S(=O)(=O)c2ccc3c(c2)C(C)C(=O)N3)CC1 (centres undefined) | -2.51%
9 | CCCCC[C@H]1CN(C2CCCCC2)C(=O)[C@@H]1CC(=O)NCc1ccc(OC)cc1 | -3.9%
10 | Cc1onc(C(=O)Nc2ccc3c(c2)OCO3)c1[N+](=O)[O-] | 7.4%
11 | COC(=O)c1cc(NC(=O)c2cccnc2)ccc1N1CCOCC1 | 2.91%
12 | O=c1[nH]c2cccnc2n1-c1ccc([N+](=O)[O-])cc1 | 0.99%
13 | Cc1ccccc1Cn1c2ccccc2c2cnn(CC(=O)NCc3ccco3)c(=O)c21 | -21%
14 | O=C(COc1ccc(Cl)cc1)N1CCN(c2cccc(C(F)(F)F)c2)CC1 | 69.5% (active)
15 | CCN1C(=O)[C@H]2[C@@H](c3ccc(-c4ccc(OC)cc4)cc3)N[C@@](Cc3ccccc3)(C(=O)OC)[C@H]2C1=O | 6.99%
16 | O=C(CC1SC(N2CCCC2)=NC1=O)Nc1ccc(C(=O)NCCc2ccc(F)cc2)cc1 (centres undefined) | 34.5% (active)
17 | Nc1[nH][nH]c(=O)c1N=Nc1ccc2c(c1)OCO2 | 28.4% (active)
18 | CCC(=C/c1sc2ccc3ccccc3c2[n+]1C)/C=C1\Sc2ccc3ccccc3c2N1C | 40.1% (active)
19 | COC(=O)c1sc(=S)n(-c2ccc(Cl)cc2)c1C | 1.95%
20 | O=C(CCCN1C(=O)CSc2ncccc21)N1CCN(c2cccc(C(F)(F)F)c2)CC1 | 63.4% (active)
21 | CCC(C)NC(=O)c1ccc(NC(=O)CC2SC(N3CCCCC3)=NC2=O)cc1 (centres undefined) | -2.2%
22 | Cc1cc(C)c(C#N)c(SCc2ccccc2C(=O)O)n1 | 1.89%
23 | Cc1ccsc1/C=C1\SC(N2CCOCC2)=NC1=O | 1.19%
24 | Cc1ccc(NC(=O)C(c2ccccc2)N2CCN(C(=O)c3ccco3)CC2)cc1 (centres undefined) | 0.07%

Row | SMILES | inhibition
25 | COc1cc(S(=O)(=O)N(Cc2cccs2)C2CC2)ccc1-n1cnnn1 | 3.27%
26 | COc1ccc(/C=N/NC(=O)c2ccc(Cl)cc2)cc1COC(C)=O | -4.59%
27 | N#CCc1ccc(OC(=O)c2cccnc2)cc1 | -0.53%
28 | COc1cnn(-c2ccc([N+](=O)[O-])cc2)c(=O)c1Cl | 6.75%
29 | O=S(=O)(/N=C(/Nc1ccccc1)c1ccccc1)c1cccs1 | 1.19%
30 | CCCCCCOc1ccc(OC(=O)c2cccnc2)cc1 | 49.8% (active)
31 | Oc1ccc(N=Cc2sc3ccccc3c2Cl)cc1 | 7.6%
32 | O=C(NCCSCc1ccccc1)c1ccc(Cl)c(S(=O)(=O)N2CCOCC2)c1 | 1.96%
33 | COCCOC(=O)C1=C(C)NC(=O)NC1c1ccc(Cl)cc1 (centres undefined) | 3.24%
34 | O=[N+]([O-])c1ccc(F)cc1Oc1nc(-c2cccnc2)nc2ccccc12 | -3.66%
35 | O=C(COC(=O)c1ccccc1)Nc1ccccc1Sc1ccccc1 | -10.2%
36 | COc1ccc(-c2nc(CS(=O)CC(=O)NCc3ccccn3)c(C)o2)cc1 (centres undefined) | 27.8% (active)
37 | CC(C)CNC(=O)C(=O)NCC(c1ccc2c(c1)OCO2)N1CCOCC1 (centres undefined) | 6.19%
38 | CC(C)C1Nc2c(C(=O)O)cccc2C(Nc2ccccc2C(=O)O)C1(C)C (centres undefined) | 1.52%
39 | O=C1C=C(c2cccc(Cl)c2)C[C@@H](c2ccc(F)cc2)C1 | 0.27%
40 | Cc1ccc(S(=O)(=O)N(C)CC(=O)OCC(=O)N2CC(=O)Nc3ccccc32)cc1 | 2.05%
41 | CC(C(=O)Nc1ccc(O)c(C(=O)O)c1)N1C(=O)/C(=C/c2cccs2)SC1=S (centres undefined) | 2.96%
42 | COC(=O)/C(=C1\Oc2ccc(C(C)(C)C)cc2S1)C(F)(F)F | -3.77%
43 | CCN(CC(=O)Nc1ccccc1OC)C(=O)CC1CC2CCC1C2 (centres undefined) | 4.24%
44 | Nc1nc(SCC(=O)Nc2ccc(Cl)cc2C(F)(F)F)n[nH]1 | 9.87%
45 | CCNC(=S)N1CCN(C(=O)c2ccco2)CC1 | 2.65%
46 | CCN(CC)CCNC(=O)c1sc2ncn(CC(=O)Nc3ccc(C)c(Cl)c3)c(=O)c2c1C | 32.4% (active)
47 | O=C(CCl)NNc1cccc(Cl)n1 | -5.01%
48 | Cc1[nH]c2ccccc2c1C(=O)C(C)Sc1nnc(C2CC2)o1 (centres undefined) | 1.82%

Row | SMILES | inhibition
49 | CN(C)CCCn1c(SCc2ccc(Cl)cc2)nnc1-c1ccncc1 | 2.66%
50 | Cc1cc(SCC(=O)NCCN2C(=O)CSC2=O)nc2ccccc12 | -4.03%
51 | CCOc1ncccc1C(=O)N(CC)CC(=O)Nc1ccc(NC(C)=O)cc1 | -2.58%
52 | Cc1c(C)c2ccc(OCC(=O)N3CCN(c4cccc(Cl)c4)CC3)cc2oc1=O | 49.8% (active)
53 | O=C1C2CCCN2C(=O)N1CCCCN1CCN(c2cccc(C(F)(F)F)c2)CC1 (centres undefined) | 64.2% (active)
54 | CCOC(=O)c1c(-c2ccccc2)oc2ccc(OCC(=O)NN)cc12 | -13%
55 | COc1cc(NS(=O)(=O)c2ccc3ccccc3c2)c2ncccc2c1 | -11.9%
56 | CN(CC(=O)NCCc1ccccc1)S(=O)(=O)c1cnc[nH]1 | -2.19%
57 | Cc1cc(OCCCN2CCN(Cc3ccccc3)CC2)ccc1[N+](=O)[O-] | 34.3% (active)
58 | CCN(CC)C(=O)CSc1nnc(C2CCCCC2)o1 | 6.58%
59 | COc1ccc(-c2nnc(SC(C)C(=O)NC3CC3)o2)cc1 (centres undefined) | 1.72%
60 | CC/C(Cc1ccccc1)=N/NC(=O)CCn1nnc2ccccc21 | 9.11%
61 | CCCCCC1CCC(c2nnc(SCC(C)=O)o2)CC1 (centres undefined) | 34.9% (active)
62 | COc1ccc(C(CC(=O)Nc2ccc(C)cc2)NC(=O)C(F)(F)F)cc1 (centres undefined) | -1.1%
63 | CC(=O)NC12CC3CC(C1)CC(C(=O)N1CCN(C(=O)c4ccco4)CC1)(C3)C2 | 6.61%
64 | O=C(Nc1cccc2ccccc12)N1CCN(Cc2ccc3c(c2)OCO3)CC1 | 1.22%
65 | Cc1ccc(N2CCN(C3=NC(=O)/C(=C\c4cccs4)S3)CC2)cc1 | 51.7% (active)
66 | Cc1ccccc1N1CCN(CCCN2C(=O)C3CCCCN3C2=O)CC1 (centres undefined) | -1.82%
67 | N#Cc1ccc(OCc2nnc(-c3ccc([N+](=O)[O-])cc3)o2)cc1 | 32.3% (active)
68 | CC1=C(C(=O)OCC2CCCCC2)C(c2ccc(F)cc2)NC(=O)N1 (centres undefined) | 0.63%
69 | COc1ccccc1OCC(=O)O/N=C(\N)c1ccccn1 | -1.78%
70 | Cc1ccc(/C=N/NC(=O)C(NC(=O)c2ccccc2)c2n[nH]c(=O)c3ccccc23)cc1 (centres undefined) | 40.8% (active)
71 | O=C(O)CC(Cc1ccccc1)C(=O)Nc1ccc([N+](=O)[O-])cc1 (centres undefined) | -0.26%
72 | CCCC(=O)N(CCc1ccccc1)Cc1nc2ccccc2c(=O)[nH]1 | -5.43%

Row | SMILES | inhibition
73 | O=C(Nc1ccccc1Cl)/C(Cl)=C(\Cl)S(=O)c1ccccc1 (centres undefined) | -37.3%
74 | CC(OC(=O)CCC(=O)c1ccccc1)C(=O)Nc1ccc(F)cc1 (centres undefined) | -5.12%
75 | O=C(COC(=O)c1cc([N+](=O)[O-])ccc1NCc1ccccc1)NC1CCCCC1 | 12%
76 | COc1ccccc1C(=O)NC(CCSC)C(=O)N1CCN(C/C=C/c2ccccc2)CC1 (centres undefined) | 37.6% (active)
77 | CC(=O)Nc1ccc(NC(=O)CN2C(=O)COc3ccc(S(=O)(=O)N4CCCCC4)cc32)cc1 | -8.84%
78 | CCC(NC(=O)C1CCCC1)c1ccc(C)cc1 (centres undefined) | 0.26%
79 | CC(=O)c1cc2c(cc1N)OCO2 | -2.04%
80 | O=C(N/N=C/c1cccc(OC(=O)c2ccc([N+](=O)[O-])cc2)c1)c1cccnc1 | -5.79%
81 | O=C(CNc1ccc(F)cc1F)NC(=O)NCc1ccco1 | -3.47%
82 | O=C(COc1ccc(NC(=O)c2ccccc2[N+](=O)[O-])cc1)c1ccc(F)cc1 | 43.8% (active)
83 | COc1c(C)c2c(c(O)c1C/C=C(\C)CCC(=O)O)C(=O)OC2 | 1.01%
84 | CCN(CC)CCNC(=O)Cn1cnc2sc(C)c(S(=O)(=O)N3CCOCC3)c2c1=O | -2.7%
85 | COc1cccc(N(C(=O)c2ccn[nH]2)C2(C(=O)Nc3c(C)cccc3C)CCCCC2)c1 | -1.38%
86 | CC(=O)Nc1ccc(N2C(=O)CCC2=O)cc1C | 2%
87 | CN=C1S/C(=C\c2c(OC)cc(OC)cc2OC)C(=O)N1C | -0.06%
88 | CCC(CC)COC(=O)C1=C(C)NC(=O)NC1c1ccc([N+](=O)[O-])cc1 (centres undefined) | 28.8% (active)
89 | CCc1ccc(C2C(C#N)=C(N)Oc3n[nH]c(CC(=O)OC)c32)cc1 (centres undefined) | 5.23%
90 | CCOc1[nH]n(-c2ccc(Cl)cc2)c(=O)c1C=Nc1ccc(O)cc1 | 3.53%
91 | COc1ccc(OC)c(NC(=O)c2cccc(S(=O)(=O)N3CCN(C(C)=O)CC3)c2)c1 | -0.81%
92 | CC[N+](C)(CC)CCC[n+]1c(-c2ccccc2)c2cc(N)ccc2c2ccc(N)cc21 | 72.4% (active)
93 | Cc1ccc(N2CCN(c3ccc(C)cc3)C2c2ccccn2)cc1 | 3.84%
94 | COc1ccc(N2CC(C(=O)NCCN3C(=O)S/C(=C\c4cccnc4)C3=O)CC2=O)c(OC)c1 (centres undefined) | 57.6% (active)
